Sampled rows, rich in hits. Any-hit rate of the full collection: about 11%.
HCV inhibitor: inhibitors of hepatitis C virus infection | Huh7.5.1 HCVcc-Cre infection, luciferase reporter, 44 h | Potency, µM (series often up to 41.8 µM), for the others: top-dose activity change, negative = inhibition, hits mostly inhibitors | 340,000 tested, 3.4% active | AID 651820
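Whole-lifecycle infectious HCVcc-Cre system; cells 1,000/well, compound then virus (~0.5 moi) added 4 h after plating, 44 h culture. Luciferase read 15 sec following 15 min substrate incubation, room temp.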
AMA1 RON2 block: disrupts binding of P. falciparum AMA1 to RON2 | AID 720542 | AlphaScreen AMA1-biotinylated RON2 peptide binding | Potency, µM (series often up to 58.2 µM), inactives show at the highest dose activity change, negative = inhibition, most hits filed as inhibitors | 360,000 tested, 0.2% active;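 further: 0% = vehicle wells and -100% = peptide control; nearly all actives have a fitted effect of over 45% in size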
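AMA1 (3D7) with his tag at 25 nM final met compounds first, then biotinylated RON2 peptide at 25 nM; detection used donor plus acceptor beads, 10 µg/mL apiece, read by AlphaScreen after 30 min at room temperature.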
Pf growth 48h: inhibits P. falciparum growth in the first generation, 48 h | P. falciparum luciferase growth in erythrocytes, 48 h | Potency, µM (titrated, usually from 28.7 µM), without a hit: at the top dose activity change, negative = inhibition, most hits filed as inhibitors | 310,000 tested, 5.9% active
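Cell-based growth assay: transgenic P. falciparum expressing firefly luciferase, cultured in red cells within RPMI 1640 containing 0.5% w/v Albumax, 24 mM bicarbonate and gentamycin. A drop in luciferase activity indicates inhibition.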
Pf growth 96h: inhibits malaria parasite growth, 96 h; 320,000 tested, 6.9% active; P. falciparum luciferase reporter growth, 96 h; Potency, µM (top dose mostly 28.7 µM), inactives show at the highest dose activity change, negative = inhibition, hits mostly inhibitors
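P. falciparum expressing integrated firefly luciferase grown in erythrocytes (2% hematocrit, 0.05% parasitemia final) with compounds for 96 hours at 37 C, 5% CO2. Growth inhibition read as loss of luminescence after adding luciferase detection reagent.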
Numbers without * were called inactive; ? = inconclusive; . = not tested or not shown; [ ] = dose if it differs, or a comment. The call rests on the fitted dose curve; in most records, active means well fitted curve in the direction sought with a large enough effect; inconclusive means small, poorly fitted or top-dose-only effect, or another doubt; inactive means no such curve, though single readings can be large; an effect the other way counts as inactive or inconclusive. Unless noted, on the % scale 0 is the no-effect control and ±100 the full control effect; potency means the concentration at half of the fitted maximal effect.

SMILES	HCV inhibitor	AMA1 RON2 block	Pf growth 48h	Pf growth 96h
Nc1nccnc1C(=O)OCC(=O)NCCc1ccc(S(N)(=O)=O)cc1	21.3%	6.1%	9.5%	4.1%
Cc1ccn(CCC(=O)N2CCCC(CCC(=O)NCc3ccc(F)c(F)c3)C2)n1 (stereo not given)	8.6%	2.3%	-10.9%	11.7µM*
COc1ccc(OCC(=O)Nc2c(C(=O)N(CCN(C)C)Cc3ccco3)oc3ccccc23)cc1	?	-7.5%	?	10.4µM*
CCOc1ccc(CCNC(=O)C(C)n2nc(C)c3c(C)n(-c4ccccc4)nc3c2=O)cc1 (stereo not given)	-28.8%	1.3%	?	13.1µM*
C[C@H](CO)N1C[C@H](C)[C@@H](CN(C)C(=O)Nc2ccc(C(F)(F)F)cc2)Oc2ccc(NC(=O)Cc3ccccc3)cc2C1=O	?	-5.4%	.	.
COc1ccc(/C=C/C(=O)N2CCN(c3ccccn3)CC2)c(OC)c1OC	-26.7%	-2.8%	-31.0%	?
CCOCCn1c(CC)nc2ccccc21	29.0%	-1.1%	18.2%	-13.6%
Cc1ccc2cccc(CC(=O)NN)c2c1	.	73.1%	.	.
Cc1cc(-n2ccnc2)n2c(nc3ccccc32)c1C#N	13.4%	2.6%	.	-47.0%
CCCc1nc(N2CCN(S(=O)(=O)c3ccc(Cl)cc3)CC2)c2c(C)c(C)sc2n1	14.4%	-11.7%	?	?
O=C(NCC(=O)N1CCN(S(=O)(=O)c2ccccc2)CC1)c1ccc(Br)o1	0.4%	-10.1%	2.8%	3.0%
Oc1c(N=NC(=S)Nc2ccccc2F)c2ccccc2n1Cc1ccc(F)cc1	?	17.2%	2.08µM*	?
CCN1C/C(=C/c2ccc(OC)c(O)c2)C(=O)/C(=C/c2ccc(OC)c(O)c2)C1	?	-1.1%	2.62µM*	1.65µM*
Cc1ccc(C(=O)NC2CCN(S(=O)(=O)c3ccccc3F)CC2)cc1	9.9%	7.8%	-5.6%	13.1µM*
CCCC(C)NC(=O)c1sc2nc3n(c(=O)c2c1C)CCC3 (stereo not given)	-15.8%	1.9%	51.6%	58.8%[5.75 µM]
COC(=O)c1cn(NC(=O)c2cc(OC)c(OC)c(OC)c2)c(=O)c2ccccc12	-12.8%	16.8%	3.7%	3.29µM*
CS(=O)(=O)NCC(c1ccco1)N1CCN(c2ccc(F)cc2)CC1 (stereo not given)	28.9%	21.4%	22.8%	6.3%
CCc1cccc2sc(N3CCN(C(=O)c4ccc([N+](=O)[O-])o4)CC3)nc12	?	?	0.657µM*	0.522µM*
CCNCC(=O)N1c2ccccc2CCc2ccc(NC(=O)OCC)cc21	-15.8%	46.5%	10.4µM*	-27.6%
COc1ccc(NC(=S)N2C3CCC2CC(NC(=O)NC24CC5CC(CC(C5)C2)C4)C3)c(OC)c1 (stereo not given)	-17.8%	28.8%	?	?
Cc1sc2nc(CN3CCCC3)nc(N3CCN(S(=O)(=O)c4cccc(F)c4)CC3)c2c1C	?	22.6%	8.28µM*	9.28µM*
Cc1nc(-c2ccccn2)nc(N(C)c2ccccc2)c1Cl	10µM*	26.6%	1.65µM*	1.17µM*
CCCc1cc(=O)oc2c(C)c(OCC(=O)Nc3ccc(CN4CCOCC4)cc3)ccc12	?	0.0%	?	4.15µM*
CCOC(=O)N1CCN(C(=O)CN(C)S(=O)(=O)c2ccc(OCC)cc2)CC1	7.1%	-7.6%	-3.3%	36.4%
CC(C)Sc1nc2c(c(=O)[nH]c(=O)n2C)n1CCc1ccccc1	8.0%	2.1%	.	?
SMILES	HCV inhibitor	AMA1 RON2 block	Pf growth 48h	Pf growth 96h
CN(C)NC(=O)c1ccsc1NC(=O)c1ccc(S(=O)(=O)N2CCCC2)cc1	21.8%	38.9%	11.7µM*	5.22µM*
CCOc1cc(N2CCOCC2)c(OCC)cc1NC(=O)c1nn(CC)c(=O)c2ccccc12	?	-16.6%	10.4µM*	2.62µM*
O=[N+]([O-])c1ccc(N2CCN(C(=S)NC3CCCCC3)CC2)cc1	-23.5%	-6.3%	0.522µM*	121.2%
Cc1ccc(NS(=O)(=O)c2ccc(NC(=O)c3ccc(Br)o3)cc2)c(C)c1	12.6µM*	?	?	-18.7%
CCOc1cc(N2CCOCC2)c(OCC)cc1NC(=O)c1ccc(OC)cc1	4.47µM*	5.7%	?	?
Oc1ccccc1-c1cc(-c2ccco2)[nH]n1	?	33.0%	.	-10.3%
Cc1cc(=O)[nH]c(-c2cccnc2)n1	6.2%	-1.8%	?	0.0%
Oc1ccc(CN2CCC(Cc3ccccc3)CC2)c2cccnc12	?	-66.3%	?	2.5%
CCN(CC(=O)Nc1ccc(NC(C)=O)cc1)C(=O)CSc1ncnc2sc(C)c(C)c12	-16.9%	-4.6%	-4.3%	14.1%
O=C(C[n+]1cc(Br)cc2ccccc21)c1ccc(Cl)cc1	-19.0%	-12.1%	?	13.1µM*
CCN1CCN(c2nc(SC)nc3sc4c(c23)CC(C)(C)OC4)CC1	-23.7%	-9.0%	1.65µM*	28.2%
C#CCOCCOCCOCCNc1nc(N2CCN(C(=O)Cn3cc(CCCCN)nn3)CC2)nc(N2CCN(C(=O)[C@H]([C@@H](C)CC)n3cc(CCCN=C(N)N)nn3)CC2)n1	23.1%	-8.0%	0.738µM*	?
Cc1ccc(CN2C(=O)S/C(=C\c3ccccc3OCC(=O)O)C2=O)cc1	3.2%	-1.6%	4.8%	5.22µM*
O=C(Nc1ccncc1)Nc1cc(Cl)ccc1Cl	-7.9%	2.8%	?	-0.7%
CCOC(=O)C1=C(C)NC(SCC(=O)Nc2cc(C)on2)=C(C#N)C1c1cccs1 (stereo not given)	10µM*	-3.3%	10.4µM*	?
COc1cccc(C(C)NC(=O)c2ccncc2)c1 (stereo not given)	9.9%	7.2%	-0.7%	0.0%
O=C(/C(=C(\[O-])c1ccccc1)[n+]1ccc2ccccc2c1)c1ccc(Cl)cc1	5.4%	-19.1%	?	?
COC(=O)C1=C(NC(=O)c2cccs2)CCS1	.	.	?	9.28µM*
Cc1nc2c(-c3ccccc3)c(C)[nH]n2c(=O)c1Cc1ccccc1	10µM*	78.4%	10.4µM*	5.6%
COc1ccc(C(=O)Nc2ccc(N3CCN(C(=O)c4cccs4)CC3)cc2)cc1Br	-17.7%	-6.0%	?	9.28µM*
CC1CN(N=Cc2ccc([N+](=O)[O-])o2)C(=N)O1 (stereo not given)	?	-0.7%	.	.
COc1cc(OC)cc(C(=O)NCCCNC(=O)c2ccccn2)c1	3.6%	22.4%	0.4%	11.7µM*
